Unmarked numbers belong to inactive results. The rule behind the calls is not given here.

Sequence of Pantothenate synthetase (Mycobacterium tuberculosis (strain ATCC 25618 / H37Rv)) (P9WIL5 whole entry, looked up): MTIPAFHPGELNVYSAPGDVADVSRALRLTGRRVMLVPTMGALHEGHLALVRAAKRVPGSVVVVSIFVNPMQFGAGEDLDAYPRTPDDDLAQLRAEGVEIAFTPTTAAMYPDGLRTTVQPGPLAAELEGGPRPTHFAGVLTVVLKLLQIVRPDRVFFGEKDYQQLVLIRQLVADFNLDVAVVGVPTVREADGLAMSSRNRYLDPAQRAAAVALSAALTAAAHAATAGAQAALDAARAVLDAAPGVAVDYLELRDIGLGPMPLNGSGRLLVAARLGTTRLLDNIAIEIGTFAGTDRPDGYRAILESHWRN

This assay addresses Pantothenate synthetase (Mycobacterium tuberculosis (strain ATCC 25618 / H37Rv)) (UniProt P9WIL5). Briefly: Recombinant Mtb pantothenate synthetase (PanC) inhibitors, coupled enzyme, confirmatory (AID 375).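 Note: 0% = full reaction with vehicle and 100% = no enzyme background.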 The settings on record: coupled enzyme assay; at 10 µM, stronger effect = higher value.
Turning to `CCOCCOc1nc2c(c(=O)n(C)c(=O)n2C)n1Cc1ccc(C)cc1`, the inhibition was 0%.

For the compound `COc1ccc(-n2c(Cc3cccn3C)nnc2SCC(=O)Nc2cccc(OC)c2)cc1`, the inhibition was 2%.

As for `COc1ccccc1NC(=O)NCCCN1CCN(c2cccc(Cl)c2)CC1`, the inhibition was 2%.

`CCCCOC(=O)n1c(SCC(=O)N(CC)CC)nc2ccccc21`: the inhibition was 0%.

Take `O=C(NCc1cccnc1)c1ccccn1`: the inhibition was 0%.

Consider `CCCc1[nH]nc2c1C(c1cn[nH]c1-c1ccc(F)cc1)C(C#N)=C(N)O2` (configuration not stated), for which the inhibition is 10%.

Turning to `O=C(c1ccc(Cl)cc1)N1CCCOC1`, the inhibition is 4%.

As for `COc1ccc(OC)c(-c2cc(C(=O)NCc3cccs3)no2)c1`, the inhibition is 0%.

As to `COc1ccc(CCNC(=O)C2CCN(S(=O)(=O)c3cc(OC)ccc3OC)CC2)cc1`, the inhibition is 0%.

As to `COc1ccc(Cl)cc1NC(=O)c1oc(C)nc1C`, the inhibition was 4%.

In the case of `COc1ccc(C(=O)c2coc3ccc(O)c(CN4CCCCC4)c23)cc1`, the inhibition was 0%.

On to `Cc1ccc(-n2c3c(cc(C(=O)O)c2=O)C(=O)CC(C)(C)C3)cc1`, for which the inhibition was 3%.

On to `COc1ccccc1C1(CC(=O)N2CCOCC2)CCOC(C(C)C)C1` (configuration not stated), for which the inhibition was 2%.

Take `CN1CCN(C(=O)NC2CCCN2S(=O)(=O)c2ccc(Cl)cc2)CC1` (configuration not stated): the inhibition is 0%.

Take `Cc1ccc(C(=O)CSc2nnc(CNc3ccc(C)cc3C)o2)cc1`: the inhibition was 7%.

As to `CCOC(=O)c1nnn(-c2nonc2N)c1CN1CCc2ccccc2C1`, the inhibition is 2%.

For the compound `Cc1cc(=O)oc2ccc(OCC(=O)N3CCC(C)CC3)cc12`, the inhibition is 0%.

On to `CC(=O)c1c(OC(=O)c2ccco2)c2ccccc2n1C`, for which the inhibition was 0%.

On to `COc1ccccc1N1CCN(C(=O)C2CCCO2)CC1` (configuration not stated), for which the inhibition was 0%.

For the compound `CCOc1ccc(C(=O)N2CCN(c3ccccc3)CC2)cc1OCC`, the inhibition was 1%.

On to `Cc1ccc(S(=O)(=O)NCCN2CCOCC2)cc1C`, for which the inhibition was 3%.

Regarding `COC(=O)CCn1nnc(-c2cccs2)n1`, the inhibition is 1%.

As a reminder, the inhibition is the change of the read-out against control, counted positive when it falls.
